Measurements reported in the OligoGym collection.

Target: FAN1
Assay: pooled miR-30 sensor sort-seq; sequence = guide strand
Conditions: shRNA
Further: reference of the scale not given here.

Sequence	sensor-assay potency score (higher = more potent)
TAACTAGGAAACTCCATTCGGC	-0.0842
TTGGTCATCTTAATCCAGCTTA	0.33
ATAACTTCTGACCAGTAGCTGA	-0.771
TAACATGATCGCATTATCTGAG	0.286
TTGCTGATTGATAAGCTTCTAC	-0.452
TTTCACATCTTGCACAGCCATT	-1.51
TAAGCAACTGTCATCCTGCAGA	0.0838
TTACATATAACTTCTGACCAGT	0.259
TTTTTGAGAACTGTTCTCCAAA	-0.862
TTGAACTTTTTACAGCTCGGAG	-1.04
TTCTTTGATACACTCTTGCTTT	-0.307

Target: FANCF
Assay: as above
Conditions: shRNA

Sequence	sensor-assay potency score (higher = more potent)
TCTATAGCCATTGAAGCGCAGC	-1.1
ATGTGCACCGCAGACCGCCGGC	-1.25
TGACAGAGGCTTTGAAACCTAT	-1.18
TATCTTTCAGAGGTGGAGGGGC	-0.0769
TAGAACTTTATCTTTCAGAGGT	0.316
TTCAAAATCTCCATCCTGCGCT	0.034
TGGAAGTTCGCTAATCCCGGAA	-0.728
AAGAGGTCTGTCCAGATGCTAA	-1.55
TAGACAGGAGACAGCGCTGGGT	-0.533
TTAGAACTTTATCTTTCAGAGG	-1.12
TTTGGGTTCTCTCTATAGCCAT	-1.05
TTATCTTTCAGAGGTGGAGGGG	-0.733
ATAGACAGGAGACAGCGCTGGG	-0.33
ATAGCCATTGAAGCGCAGCATG	-1.41
TCTCTTGGAGTGTCTCCTCATC	-1.11
TTGGGTTCTCTCTATAGCCATT	-1.39
AAACCTATTGTGCAACTCCTCC	-0.726
TTCATCAGAGAGTCCTCCTGGA	0.554
TACTTCAAAATCTCCATCCTGC	0.811
TTGGAGTGTCTCCTCATCGGCG	-0.931
TTTTGTAAACTATATATTCTAT	-0.511
TTGGGACTCAGTTCCAACCCAA	-0.182
TTGAAACCTATTGTGCAACTCC	0.168
TTTCTGAAGGTCATAGTGCAAA	-1.33

Target: FANCG
Assay: as above
Conditions: shRNA

Sequence	sensor-assay potency score (higher = more potent)
TATAGGAATGGTCACATTCCTA	-1.18
TAGCTTTCTAGGTACAGGGGGA	-0.426
TCTCTGTGGATTTCCCATCTTA	-0.461
TACACCTGGACCAACACAGGCC	0.254
ATGAAGGCTGCTTAGTGCCTTG	-0.886
